According to ChEMBL document CHEMBL3988442, “University of Dundee, Small-Polar-MMV Screening Library” (2021):
For some assays here: Entries with a potency or affinity are not part of this list.

Assays:
Design in all cases: scale not given: direction of the effect not stated beside the values
[1] = target: Protein translocase subunit SecA (Escherichia coli (strain K12)) (UniProt P10408); assay: Assay to Identify E. coli SecA ATPase Inhibitors; format: functional; conditions: 30 µM
[2] = target: T1, Ubiquitin-activating enzyme e1, putative (Leishmania donovani (strain BPK282A1)) (UniProt E9BSI1); assay: Leishmania donovani Ubiquitin Activating Enzyme (LdE1); format: functional; conditions: 30 µM
T1 sequence (whole entry): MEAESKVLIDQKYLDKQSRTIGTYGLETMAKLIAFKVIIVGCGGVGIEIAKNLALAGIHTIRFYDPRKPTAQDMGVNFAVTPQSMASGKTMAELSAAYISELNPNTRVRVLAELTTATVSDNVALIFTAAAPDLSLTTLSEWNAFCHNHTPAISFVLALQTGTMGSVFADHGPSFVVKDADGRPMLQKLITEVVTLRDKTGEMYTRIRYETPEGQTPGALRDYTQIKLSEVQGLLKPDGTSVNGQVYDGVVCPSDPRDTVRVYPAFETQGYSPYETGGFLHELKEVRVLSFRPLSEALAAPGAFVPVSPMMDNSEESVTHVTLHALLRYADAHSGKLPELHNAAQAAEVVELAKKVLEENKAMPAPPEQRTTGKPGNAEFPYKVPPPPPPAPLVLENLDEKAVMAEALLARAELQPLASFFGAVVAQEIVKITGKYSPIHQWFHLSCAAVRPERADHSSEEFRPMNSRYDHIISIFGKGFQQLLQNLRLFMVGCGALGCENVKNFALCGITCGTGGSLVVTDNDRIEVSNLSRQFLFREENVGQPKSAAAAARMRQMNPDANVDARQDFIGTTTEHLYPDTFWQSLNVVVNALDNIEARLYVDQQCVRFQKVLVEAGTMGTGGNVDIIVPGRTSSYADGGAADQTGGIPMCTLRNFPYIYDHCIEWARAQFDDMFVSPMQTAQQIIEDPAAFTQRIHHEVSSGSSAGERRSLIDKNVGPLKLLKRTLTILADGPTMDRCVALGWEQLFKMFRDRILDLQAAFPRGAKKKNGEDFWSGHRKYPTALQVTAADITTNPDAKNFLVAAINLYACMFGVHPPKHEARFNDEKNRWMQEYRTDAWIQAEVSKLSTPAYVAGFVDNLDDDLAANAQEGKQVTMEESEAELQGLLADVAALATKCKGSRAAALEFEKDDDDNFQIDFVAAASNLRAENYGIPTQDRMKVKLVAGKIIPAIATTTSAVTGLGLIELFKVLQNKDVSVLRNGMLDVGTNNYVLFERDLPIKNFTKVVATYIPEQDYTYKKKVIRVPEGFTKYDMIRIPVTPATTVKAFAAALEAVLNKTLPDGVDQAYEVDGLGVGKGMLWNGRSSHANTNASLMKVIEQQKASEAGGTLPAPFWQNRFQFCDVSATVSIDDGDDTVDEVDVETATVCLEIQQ

[3] = target: AMP-activated protein kinase, AMPK (Homo sapiens) (UniProt P54646+O43741+P54619+Q9UGJ0+Q9Y478+Q13131+Q9UGI9); assay: AMP-dependent Kinase enzyme assay. An in vitro enzyme assay that detects ADP turnover that is directly proportional to AMPK activity. This uses naive AMPK that is activated during the assay with MK-8722; format: functional; conditions: 30 µM
[4] = target: Sialic acid-binding Ig-like lectin 9 (Homo sapiens) (UniProt Q9Y336); assay: Hs-Siglec9 ALPHAscreen SOP 20170721; conditions: 10 µM
Sialic acid-binding Ig-like lectin 9 (Homo sapiens), sequence (Q9Y336 whole entry): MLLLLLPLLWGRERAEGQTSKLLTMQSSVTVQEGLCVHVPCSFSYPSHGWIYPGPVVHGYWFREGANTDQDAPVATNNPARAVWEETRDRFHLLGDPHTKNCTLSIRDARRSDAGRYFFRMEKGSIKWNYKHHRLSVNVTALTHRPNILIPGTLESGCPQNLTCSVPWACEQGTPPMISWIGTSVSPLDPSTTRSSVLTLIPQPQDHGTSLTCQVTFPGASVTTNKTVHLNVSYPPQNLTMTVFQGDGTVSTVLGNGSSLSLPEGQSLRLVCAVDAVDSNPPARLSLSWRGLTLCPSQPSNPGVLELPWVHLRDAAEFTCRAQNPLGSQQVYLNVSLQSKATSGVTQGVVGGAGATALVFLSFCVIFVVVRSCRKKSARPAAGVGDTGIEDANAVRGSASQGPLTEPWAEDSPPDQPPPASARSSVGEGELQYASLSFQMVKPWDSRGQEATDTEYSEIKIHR

[5] = test system: Trypanosoma cruzi; assay: Trypanosoma cruzi phosphomannomutase and mannose-1-phosphate guanylyltransferase assay; format: functional; conditions: 10 µM
[6] = target: T2, Arginase-2, mitochondrial (Homo sapiens) (UniProt P78540); assay: in vitro enzyme assay to detect the production of urea directly proportional to the activity of Arginase II; format: functional; conditions: 33.3 µM; note: in the data most compounds retested in dose-response had high values
T2 sequence (whole entry): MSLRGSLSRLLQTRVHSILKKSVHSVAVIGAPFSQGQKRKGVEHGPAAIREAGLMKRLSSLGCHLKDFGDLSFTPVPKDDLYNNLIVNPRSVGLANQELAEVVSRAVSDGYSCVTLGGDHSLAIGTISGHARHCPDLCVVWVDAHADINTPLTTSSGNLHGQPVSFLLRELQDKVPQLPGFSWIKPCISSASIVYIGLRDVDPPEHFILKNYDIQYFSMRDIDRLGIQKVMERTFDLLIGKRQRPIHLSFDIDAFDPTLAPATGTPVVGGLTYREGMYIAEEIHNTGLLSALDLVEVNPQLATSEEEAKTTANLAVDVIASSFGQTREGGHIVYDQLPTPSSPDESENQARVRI

[7] = target: T3, Proteasome subunit beta (Trypanosoma cruzi) (UniProt O96673); assay: Trypanosoma cruzi proteasome chymotrypsin-like activity (TcProtChymo) assay.; note: in the data most compounds retested in dose-response had high values; format: functional; conditions: 9.37 µM
T3 sequence (whole entry): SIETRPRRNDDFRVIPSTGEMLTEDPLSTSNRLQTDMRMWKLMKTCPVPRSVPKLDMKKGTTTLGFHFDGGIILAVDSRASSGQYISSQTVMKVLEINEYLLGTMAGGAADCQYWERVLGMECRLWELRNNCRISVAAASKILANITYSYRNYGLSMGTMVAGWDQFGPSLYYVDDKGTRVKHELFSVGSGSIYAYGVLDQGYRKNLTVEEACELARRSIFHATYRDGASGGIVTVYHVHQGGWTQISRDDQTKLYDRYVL

[8] = species on record: Homo sapiens; assay: To identify inhibition of the IFN signalling (Jak-Stat) pathway via expression of an eGFP reporter gene under the control of an IFN-stimulated response element (ISRE) containing MxA promoter.; format: functional; conditions: 30 µM
[9] = target: T4, Tyrosyl-tRNA synthetase, putative (Trypanosoma cruzi (strain CL Brener)) (UniProt Q4DSP6); assay: Trypanosoma cruzi tyrosyl tRNA synthetase (TcYRS) _High Tyrosine SOP; format: functional; conditions: 30 µM; note: in the data most compounds retested in dose-response had high values
T4 sequence (whole entry): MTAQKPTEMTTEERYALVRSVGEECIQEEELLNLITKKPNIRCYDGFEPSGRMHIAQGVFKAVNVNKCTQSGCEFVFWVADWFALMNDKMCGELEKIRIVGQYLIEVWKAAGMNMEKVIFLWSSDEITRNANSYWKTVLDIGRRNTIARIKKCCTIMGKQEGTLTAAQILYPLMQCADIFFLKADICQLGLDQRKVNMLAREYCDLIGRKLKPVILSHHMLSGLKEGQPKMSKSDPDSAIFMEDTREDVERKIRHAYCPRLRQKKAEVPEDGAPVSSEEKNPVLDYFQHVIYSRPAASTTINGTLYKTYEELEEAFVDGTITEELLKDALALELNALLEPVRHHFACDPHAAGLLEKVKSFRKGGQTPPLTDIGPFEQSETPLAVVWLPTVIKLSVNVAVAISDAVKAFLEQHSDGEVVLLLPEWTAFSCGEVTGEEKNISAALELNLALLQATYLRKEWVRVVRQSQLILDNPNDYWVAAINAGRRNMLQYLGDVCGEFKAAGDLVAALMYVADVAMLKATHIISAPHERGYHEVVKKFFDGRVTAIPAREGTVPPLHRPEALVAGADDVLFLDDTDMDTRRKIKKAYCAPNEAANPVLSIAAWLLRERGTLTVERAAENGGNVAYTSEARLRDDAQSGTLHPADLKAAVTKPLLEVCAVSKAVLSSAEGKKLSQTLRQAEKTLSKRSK

[10] = target: T4, Tyrosyl-tRNA synthetase, putative (Trypanosoma cruzi (strain CL Brener)); assay: Trypanosoma cruzi tyrosyl tRNA synthetase (TcYRS) SOP; format: functional; conditions: 30 µM
[11] = target: Chromo domain-containing protein 1 (Saccharomyces cerevisiae (strain ATCC 204508 / S288c) (Baker's yeast)) (UniProt P32657); assay: ScCHD-1 Enzyme Inhibition Assay; format: functional; conditions: 30 µM; note: in the data most compounds retested in dose-response had high values
Chromo domain-containing protein 1 (Saccharomyces cerevisiae (strain ATCC 204508 / S288c) (Baker's yeast)), sequence (P32657 whole entry, the tested form may be a part): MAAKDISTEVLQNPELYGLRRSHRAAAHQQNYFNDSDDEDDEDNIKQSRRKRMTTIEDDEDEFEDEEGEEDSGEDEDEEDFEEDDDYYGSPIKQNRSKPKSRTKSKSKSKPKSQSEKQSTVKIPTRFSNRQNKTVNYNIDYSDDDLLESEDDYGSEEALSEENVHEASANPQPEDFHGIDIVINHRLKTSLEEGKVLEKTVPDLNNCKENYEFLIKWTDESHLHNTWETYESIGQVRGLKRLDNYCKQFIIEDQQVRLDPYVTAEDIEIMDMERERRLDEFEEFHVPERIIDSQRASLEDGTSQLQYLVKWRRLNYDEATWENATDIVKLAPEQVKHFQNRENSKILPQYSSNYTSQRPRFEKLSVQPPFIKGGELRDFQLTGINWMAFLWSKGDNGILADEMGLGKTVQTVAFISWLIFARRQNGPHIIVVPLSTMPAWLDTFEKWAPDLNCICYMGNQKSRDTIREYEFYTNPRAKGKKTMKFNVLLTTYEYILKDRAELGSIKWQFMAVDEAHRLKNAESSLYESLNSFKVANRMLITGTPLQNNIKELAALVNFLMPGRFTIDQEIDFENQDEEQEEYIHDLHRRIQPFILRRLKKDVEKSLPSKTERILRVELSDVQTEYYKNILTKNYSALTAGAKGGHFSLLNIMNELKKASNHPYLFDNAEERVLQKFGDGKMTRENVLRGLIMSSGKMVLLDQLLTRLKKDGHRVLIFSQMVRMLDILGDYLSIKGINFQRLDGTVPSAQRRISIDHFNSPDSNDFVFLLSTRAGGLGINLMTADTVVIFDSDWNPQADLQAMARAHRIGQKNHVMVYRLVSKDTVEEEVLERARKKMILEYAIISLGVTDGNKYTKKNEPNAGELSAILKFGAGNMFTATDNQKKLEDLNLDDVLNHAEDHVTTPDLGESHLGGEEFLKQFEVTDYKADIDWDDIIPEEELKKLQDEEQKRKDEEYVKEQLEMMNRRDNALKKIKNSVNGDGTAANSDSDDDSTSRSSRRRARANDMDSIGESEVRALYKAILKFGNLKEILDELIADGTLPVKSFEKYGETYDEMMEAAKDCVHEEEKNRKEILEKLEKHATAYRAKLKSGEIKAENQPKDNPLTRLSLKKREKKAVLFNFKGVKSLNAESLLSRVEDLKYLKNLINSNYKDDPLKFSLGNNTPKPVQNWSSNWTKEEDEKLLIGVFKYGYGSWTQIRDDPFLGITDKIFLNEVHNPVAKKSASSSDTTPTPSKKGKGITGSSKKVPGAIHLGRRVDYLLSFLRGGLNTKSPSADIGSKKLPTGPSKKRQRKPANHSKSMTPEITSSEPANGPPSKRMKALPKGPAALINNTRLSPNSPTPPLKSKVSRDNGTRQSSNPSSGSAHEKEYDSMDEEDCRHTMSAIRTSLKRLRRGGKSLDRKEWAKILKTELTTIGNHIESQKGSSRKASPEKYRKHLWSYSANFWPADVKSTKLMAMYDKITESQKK

Protein translocase subunit SecA (Escherichia coli (strain K12)), sequence (P10408 whole entry): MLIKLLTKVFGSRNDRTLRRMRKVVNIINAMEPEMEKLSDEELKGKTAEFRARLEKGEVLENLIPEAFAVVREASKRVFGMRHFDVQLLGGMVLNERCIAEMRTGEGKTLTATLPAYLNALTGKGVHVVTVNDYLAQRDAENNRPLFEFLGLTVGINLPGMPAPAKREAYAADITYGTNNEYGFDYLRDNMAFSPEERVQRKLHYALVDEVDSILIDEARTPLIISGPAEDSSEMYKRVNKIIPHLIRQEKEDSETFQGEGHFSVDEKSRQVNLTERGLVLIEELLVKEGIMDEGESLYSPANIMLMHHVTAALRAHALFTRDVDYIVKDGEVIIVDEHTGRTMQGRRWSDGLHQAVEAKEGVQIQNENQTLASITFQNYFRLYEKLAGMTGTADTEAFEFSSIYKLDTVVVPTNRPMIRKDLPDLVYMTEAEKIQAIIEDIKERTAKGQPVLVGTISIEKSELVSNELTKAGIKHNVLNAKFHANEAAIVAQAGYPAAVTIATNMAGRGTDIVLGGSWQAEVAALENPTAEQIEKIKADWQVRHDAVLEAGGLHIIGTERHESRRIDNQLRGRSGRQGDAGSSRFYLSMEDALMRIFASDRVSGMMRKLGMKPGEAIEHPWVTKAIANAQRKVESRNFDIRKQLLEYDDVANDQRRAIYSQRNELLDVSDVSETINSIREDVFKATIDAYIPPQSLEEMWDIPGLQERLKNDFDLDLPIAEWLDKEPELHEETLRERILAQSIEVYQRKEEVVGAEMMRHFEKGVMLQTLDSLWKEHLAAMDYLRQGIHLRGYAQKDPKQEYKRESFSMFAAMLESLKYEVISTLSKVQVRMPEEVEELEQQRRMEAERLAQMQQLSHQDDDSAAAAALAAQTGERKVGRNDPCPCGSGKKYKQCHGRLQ

Compound | Percent Effect [1] [%] | Percent Effect [2] [%] | Percent Effect [3] [%] | Percent Effect [4] [%] | Percent Effect [5] [%] | Percent Effect [6] [%] | Percent Effect [7] [%] | Percent Effect [8] [%] | Percent Effect [9] [%] | Percent Effect [10] [%] | Percent Effect [11] [%]
NC(=O)C1(c2cnccn2)CCCN1Cc1cc2ccccc2o1 (configuration not stated) | -2.52 | 6.76 | 11.2 | 3.94 | -1.78 | -2.09 | 14.2 | 1.46 | 9.68 | 16.9 | -6.96
Cc1nc(CN2CCCN(C(=O)C3(C#N)CCCCC3)CC2)cs1 | -5.19 | 5.06 | -4.31 | 9.63 | -1.79 | 0 | 7.12 | 13.8 | 6.4 | 13.9 | -3.28
Cc1ccccc1Cc1cnc(NC(=O)C2CNC(=O)N2)s1 (configuration not stated) | -3.2 | 3.8 | -1.9 | 0.365 | 2.36 | -4.95 | 13.7 | 22.3 | 2.08 | 15.2 | -23.7
Cc1cnn(CC2CCCN2Cc2cc(=O)n3cccc(C)c3n2)c1 (configuration not stated) | -6.14 | 8.11 | -3.73 | 28.3 | 6.75 | 35.5 | 17.8 | -6.92 | 14 | 25.9 | -5.16
Cc1cccc(N2CC[C@@H]3CN(C(=O)c4ccco4)CCO[C@@H]3C2)n1 | -3.29 | 10.7 | 10.8 | 3.1 | -3.15 | 4.89 | 9.78 | 6.1 | 7.45 | 14.1 | -6.54
O=C1NCCN1C1CCCN(Cc2nnc(-c3ccc(F)cc3)o2)C1 (configuration not stated) | -1.01 | 2.7 | -4.34 | 16.6 | 6.04 | 2.03 | 9.7 | -7.13 | 3.96 | 15.8 | -2.67
NC(=O)C1CN(C(=O)Nc2cc(Cl)cc(Cl)c2)CCO1 (configuration not stated) | -2.58 | 0 | 0.0499 | 4.99 | 4.17 | -3.19 | 12.1 | 22.7 | 4.17 | 11.1 | 2.8
Cn1cccc1C(=O)N[C@@H]1CN(CC2CC2)[C@@H]2COC[C@@H]21 | -2.02 | 5.33 | -1.14 | 25.9 | -7.14 | -54.7 | -2.73 | -2.91 | 1.04 | 7.5 | -7.28
N#Cc1c(F)cccc1N1CCC(NS(=O)(=O)c2cccs2)CC1 | 0.0864 | -11 | 24.6 | -2.85 | -9.6 | -0.455 | 14 | 34.2 | -15.1 | -20 | -4.33
Cc1ccc(N2CC[C@H](OCC3CC3)[C@@H]2Cc2cnn(C)c2)nn1 | -4.88 | 5.41 | -7.52 | -0.711 | -0.195 | 0.833 | 15.1 | 8.56 | 7.92 | 8.54 | 0.632
O=C(N1CCCO1)[C@@]12CCO[C@@H]1CCN(Cc1ccccc1)C2 | -2.49 | 2.67 | -2.01 | 8.06 | -4.25 | -22.8 | 6.67 | 0.724 | 4.17 | 10 | -6.13
Cc1nn(C)c(C)c1CC(=O)N1CCC(N(C)c2cccnn2)CC1 | 0.112 | 15.8 | 0.809 | -2.31 | -2.82 | 4.98 | 10.5 | 42.1 | 3.43 | 4.88 | -9.53
Cc1nc(C(=O)N2CCCC2c2c(C)nn(C)c2C)ccc1C#N (configuration not stated) | -5.64 | -1.27 | 7.49 | 4.58 | -2.36 | 1.07 | 16.1 | 4.46 | 0 | 2.53 | 10.7
O=C(N1CCOCC1)[C@@]12CCO[C@@H]1CCN(CCN1CCCCC1)C2 | -0.594 | 14.7 | -0.279 | -2.46 | 1.18 | -4.05 | 20.9 | -2.62 | -6.35 | 15.4 | -11.6
CNC(=O)[C@@]12CCO[C@@H]1CCN(S(=O)(=O)c1cccnc1)C2 | -5.53 | 10.8 | 0.489 | -1.11 | 4.99 | -3.5 | 9.96 | 4.96 | 5.41 | 12.8 | 0.201
Cc1cc(C2CCCN(CCc3ccccn3)C2)n[nH]1 (configuration not stated) | -4.83 | 2.53 | -4 | 3.7 | 9.73 | 1.14 | -1.23 | -3.32 | -7.39 | 11.4 | -2.02
Cc1cc(C[S+]([O-])CC(=O)NCc2cccs2)no1 (configuration not stated) | -6.18 | 10.4 | 3.08 | 10.1 | 1.87 | -6.05 | 1.01 | 5.94 | 8.74 | 19.5 | -5.87
Cc1cc(C)cc(OCCC(=O)N2CCOCC2c2ncon2)c1 (configuration not stated) | -7.26 | 2.7 | -4.41 | 6.93 | -5.11 | -1.29 | -1.62 | 4.3 | 2.97 | 11 | 0.318
Cc1ccc(C(O)CNCc2c(C(C)C)nn(C)c2N(C)C)cc1 (configuration not stated) | -7.17 | 13 | -5.78 | 6.38 | 7.87 | -3.56 | 10.1 | -0.105 | 10.7 | 19.5 | -7.91
CN(CCN1CCCCCC1)C(=O)c1cc(CN2CCC(O)CC2)on1 | -4.14 | 2.74 | -1.87 | -2.01 | 2.74 | 0.909 | 13.3 | -3.45 | 8.6 | 15 | -2.4
CCc1ccc(C(=O)O)cc1S(=O)(=O)Nc1ccc(F)c(C#N)c1 | -2.04 | -2.7 | -11.6 | 10.6 | 3.87 | -0.802 | 1.08 | 7.96 | -2.46 | 1.24 | -2.76
Cc1ccc(C(=O)N2CCSCC2)cc1NC(=O)Cn1cncn1 | -4.05 | 16.4 | -5.58 | 10.2 | 7.74 | -7.98 | 17.6 | -4.75 | 6.25 | 18.5 | -7.01
